Screens (PubChem BioAssay)
Pf growth 48h: Primary qHTS for delayed death inhibitors of the malarial parasite plastid, 48 hour incubation; P. falciparum luciferase growth in erythrocytes, 48 h; Potency, µM (series often up to 28.7 µM), most hits filed as inhibitors; hit rate 5.9% among 310,000
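Parasite viability was followed by luminescence of a genomically integrated firefly luciferase. Cultures held 0.1% parasitemia at 2% hematocrit (final), incubated under 5% CO2 at 37 C.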
Lassa entry inh: qHTS for Inhibitors of binding or entry into cells for Lassa Virus | Lassa virus pseudotype entry inhibition, cell reporter | hit rate 1.2% among 300,000 | Potency, µM (highest dose often 37.9 µM), most hits filed as inhibitors | AID 540256, 2011; calls by dose curve; tested in HEK293 cells; note: nearly all actives have a fitted effect of over 50% in size
Shiga toxin inh: A qHTS for Small Molecule Inhibitors of Shiga Toxin. AID 2315, 2010. inhibition, % at 38.7 µM. hit rate 9.2% among 290,000. Vero cells, Shiga toxin protein synthesis inhibition reporter; in the data active = inhibition mostly above about 28%, no sharp cut-off; inactive = mostly below about 43%
Pf growth 96h: Primary qHTS for delayed death inhibitors of the malarial parasite plastid, 96 hour incubation; P. falciparum luciferase reporter growth, 96 h; Potency, µM (titrated, usually from 28.7 µM), hits mostly inhibitors; hit rate 6.9% among 320,000
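Delayed-death screen, second-generation endpoint: infected erythrocytes, 2% hematocrit, 0.05% parasitemia final; 96 hours at 37 C, 5% CO2; luciferase detection reagent; luminescence decrease equals reduced growth.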
Cycloheximide cs: Cycloheximide Counterscreen for Small Molecule Inhibitors of Shiga Toxin; cell reporter, cycloheximide protein synthesis inhibition counterscreen; max response, %; hit rate 12% among 300,000; in the data active = max response mostly above about 13%, no sharp cut-off; inactive = mostly below about 14%; note: read at 38.3 µM for the half of the compounds with a filed dose
Marburg entry inh: qHTS for inhibitors of binding or entry into cells for Marburg Virus; Potency, µM (doses to about 37.8 µM), hits mostly inhibitors; Marburg virus pseudotyped entry inhibition, cell reporter; hit rate 1.8% among 300,000; AID 540276, 2011; calls by dose curve; tested in HEK293 cells
Numbers stand for hits; – = inactive; ? = inconclusive; · = not tested or not shown; ! = not confirmed by another sample; [ ] = another dose, or the depositor's remark. Rows were chosen to be rich in hits. Some 19% of all compounds tested hit in one or more screens of this group. Unless noted, calls come from the whole dose curve; as a rule, active = well fitted inhibition curve with a large enough effect; inconclusive = small, poorly fitted or top-dose-only effect, or another doubt; inactive = no such curve, though single readings can be large or run the other way.

SMILES	Pf growth 48h	Lassa entry inh	Shiga toxin inh	Pf growth 96h	Cycloheximide cs	Marburg entry inh
Nc1ccc(-c2ccccc2)cc1	·	–	·	·	·	–
Cc1cccc(-n2ncc3c(N4CCCc5ccccc54)ncnc32)c1	·	?	–	–	–	?
O=C(Nc1ccc(Cl)cc1)c1csc(Cc2ccccc2)n1	–	·	75	–	37	·
COCCCn1c(=O)c2sccc2n2c(CCCC(=O)Nc3cccc(C(F)(F)F)c3)nnc12	·	–	·	·	·	·
O=C(Nc1nc2ccccc2c(=O)s1)c1ccco1	2.08µM	·	–	–	–	·
COC(=O)C1=C(c2ccc(F)cc2OCc2ccccc2)C[C@@H]2CC[C@H]1N2C(=O)NCc1ccc(F)cc1	10µM	·	·	?	·	·
COc1ccc(OC)c(C(=O)NC(CC(N)=O)c2ccc(N3CCC(N4CCCC4)CC3)c([N+](=O)[O-])c2)c1 (configuration not stated)	–	·	–	–	–	·
CC(C)(C)c1ccc(C(=O)N2CCC(=O)N(C(CO)Cc3ccccc3)CC2)cc1 (configuration not stated)	–	?	–	?	–	–
Cc1cc(C)cc(Oc2c(C(F)(F)F)oc3cc(OCC(=O)NC4CCCCC4)ccc3c2=O)c1	·	–	·	·	·	–
COc1ccc(NC(=O)c2csc(Cc3ccc(Cl)cc3)n2)cc1	–	·	–	–	–	·
COCCn1c(N2CCCC2)nc2c1c(=O)[nH]c(=O)n2C	13µM	–	–	–	–	–
O=C(NCCn1ccc2ccccc21)C1CCCCC1	–	·	23.7	–	17.8	·
CCOC(=O)c1ccc(Oc2coc3cc(O)ccc3c2=O)cc1	–	–	–	2.9µM	–	–
CCC(C)(C)n1nnnc1CN1CCC(NC(=O)c2ccc(Br)cc2)CC1	?	–	–	4.1µM	–	–
CC(C)c1ccc(NC(=O)C2CC2c2ccccc2)cc1 (configuration not stated)	–	·	–	?	18.2	·
Cc1cccc(-n2ncc3c(N(CCO)CCO)ncnc32)c1	–	·	64.9	–	27.2	·
O=S(O)OC1CS(=O)(=O)CC1c1ccccc1 (configuration not stated)	·	·	–	–	–	·
CC(=O)Nc1nnc(COc2ccccc2)s1	–	·	55	–	21	·
O=C(NCCc1ccccc1)c1c(F)cccc1F	–	?	99.1	–	39.1	?
CCOc1ccccc1CN1C(=O)c2ccccc2C1C(=O)NC(C)CC (configuration not stated)	–	–	–	8.3µM	–	–
CN[C@@H](C)[C@H](O)c1ccccc1	·	·	·	·	·	11µM
COc1cccc(N2C(=O)CC(N3CCC(C(N)=O)(N4CCCCC4)CC3)C2=O)c1 (configuration not stated)	–	–	–	?	–	–
CCOC(=O)C1CCN(C(=O)COc2ccc(N(C)S(=O)(=O)c3cccs3)cc2)CC1	–	–	–	–	–	–
CN(C(=O)c1ccc(Oc2ccc([N+](=O)[O-])cc2)cc1)C1CCCCC1	–	·	–	–	–	·
Fc1cccc(Cl)c1-c1nnc2ccc3ccccc3n12	–	·	34.7	–[5.75 µM]	36.8	·
SMILES	Pf growth 48h	Lassa entry inh	Shiga toxin inh	Pf growth 96h	Cycloheximide cs	Marburg entry inh
O=S(=O)(O/N=C1\CCCc2ccccc21)c1ccccc1	·	–	–	–	–	–
Cc1cc(N2CC(C(=O)NCc3cccs3)CC2=O)ccc1C(C)C (configuration not stated)	?	–	–	·	–	–
Cc1cc2c(cc(C(=O)OCC(=O)NCc3cccs3)n2C(C)C)o1	?	9.2µM	–	–	–	?
Cc1ccc(-c2cccc(NC(=O)C3C4C=CC(C4)C3C(=O)O)c2)o1 (configuration not stated)	·	·	–	–	–	–
CCC(C(=O)NC1CCCCC1)n1c(SCc2ccccc2F)nc2ccncc21 (configuration not stated)	–	–	–	8.28µM	16.7!	–
CCc1nnc(NS(=O)(=O)c2ccc(NC(=O)C(c3ccccc3)c3ccccc3)cc2)s1	·	–	·	·	·	–
N=C1C(c2nc3ccccc3[nH]2)=C(O)CN1c1ccc(CC(=O)O)cc1	·	–	–	–	–	–
CCOC(=O)C1CCN(c2c(NCc3ccc(C(=O)NC4CCCC4)cc3)c(=O)c2=O)CC1	·	·	–	?	–	·
Cc1ccc(C2=CC(c3c(F)cccc3Cl)n3ncnc3N2)cc1C (configuration not stated)	·	–	·	·	·	·
Cc1ccc(S(=O)(=O)Nc2ccc3nc(-c4cccn4C)[nH]c3c2)cc1	?	?	37.0	·	23.5	?
O=C(CN1C(=O)COc2ccccc2C1=O)c1ccc2c(c1)OCCO2	–	·	–	–	27.6	·
O=C(Nc1cccc(F)c1)N1CCCC(CNS(=O)(=O)Cc2ccccc2)C1 (configuration not stated)	–	–	–	5.2µM	–	–
COc1cccc(CCNC(=O)Cn2c(-c3cccs3)cc3ccccc32)c1	·	–	·	·	·	–
CCOC(=O)C(=Cc1cn(C)c2ccc(S(=O)(=O)N(C)C)cc12)C(=O)OCC	?	–	–	?	–	–
O=C(Nc1ccn(Cc2c(F)c(F)c(F)c(F)c2F)n1)c1cccc(Cn2cc([N+](=O)[O-])cn2)c1	·	–	–	?	–	?
COc1ccc(OC)c(CN2CCCC(C(=O)c3sccc3C)C2)c1 (configuration not stated)	?	·	–	?	–	·
CC(=O)NC(Cc1ccccc1C)C(=O)NC1CCN(C(=O)NCc2ccccc2)CC1 (configuration not stated)	–	·	–	–	–	–
O=C(NCCc1ccccc1)c1ccco1	–	–	86.1	–	49.5	?
CCOC(=O)N1CCC(NC(=O)c2cc3c(-c4ccc(OC)c(OC)c4)nn(C)c3s2)CC1	?	?	–	9.3µM	–	–
CC(SCc1ccccc1)C(=O)Nc1ccccc1F (configuration not stated)	–	·	–	0.928µM	–	·
CC(C)NC(=O)c1ccccc1NC(=O)C1CC(=O)N(C(C)C)C1 (configuration not stated)	–	–	–	–	–	–
Cc1cc(=O)[nH]c2c(C)cc(S(=O)(=O)N3CCCCC3)cc12	–	·	–	13.1µM	–	·
COc1ccc(NC(=O)C2CCCN(C(=O)Nc3ccc(OC)cc3)C2)cc1 (configuration not stated)	–	–	–	10µM	–	–
Cc1cnc(-c2nnc(N(C)C(=O)c3ccccn3)s2)cn1	–	·	–	–	–	·
COc1ccc(C(=O)NC(=S)N2CCOCC2)cc1Br	?	–	–	?	–	–
CC(C)C[C@@]12C(=O)N(c3cccc(F)c3)C(=O)N1[C@H](c1ccc(F)cc1)[C@@H]1C(=O)N(C3CCCCC3)C(=O)[C@@H]12	10µM	·	·	?	·	·
CCC(C)(C)n1nnnc1C(c1cc2ccc(C)cc2[nH]c1=O)N(Cc1cccnc1)Cc1ccco1 (configuration not stated)	12µM	–	–	–	–	?
Cc1ccc(C(=O)NCc2ccco2)cc1	–	·	–	–	18	·
COc1cnc(-c2ccccn2)nc1N(C)C	4.1µM	?	–	2.3µM	–	?
CCCN1C(=O)C(O)(CC(=O)c2ccc(CC)cc2)c2ccccc21 (configuration not stated)	·	–	·	·	·	·
